Laboratory results: PubChem BioAssay
Active and inactive are the calls of the source.

Experiments:
[1] = tested on: Plasmodium falciparum Sir2 (PF13_0152, Sir2A); experiment: Plasmodium falciparum Sir2A binding compounds – biochemical, small-molecule microarray, 635 nm fluorescence, primary screen (AID 1098); conditions: fluorescence 635 nm, higher = more signal;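 also: score merges spot fluorescence intensity with its signal-to-noise ratio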
[2] = probe aDKK1 binding to arrayed compounds – biochemical, biotinylated probe, 635/667 nm fluorescence, primary screen (AID 1099); conditions: small-molecule microarray, higher = more signal;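 also: score merges 667nm spot fluorescence with signal to noise across triplicate slides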
[3] = probe aCHRDL2 binding to arrayed compounds – biochemical, biotinylated probe, 635/667 nm fluorescence, primary screen (AID 1100); conditions: small-molecule microarray, higher = more signal
[4] = change in splice reporter luminescence, either direction, cell-based, HEK293, spliceosome inhibition project, primary screen (AID 1101); conditions: HEK293 splicing luciferase reporter, 24 h, higher = more signal, called active from +8 up or from −8 down;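 also: HEK293 cells carrying a splicing-competent luciferase reporter gene; test concentration not given here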
[5] = target: Fibroblast growth factor 10 (Homo sapiens) (UniProt O15520); experiment: compounds binding fibroblast growth factor 10 – biochemical, small-molecule microarray, 635 nm fluorescence, primary screen (AID 1102); conditions: FGF10 binding, fluorescence 635 nm, higher = more signal
Fibroblast growth factor 10 (Homo sapiens), sequence (O15520 whole entry, looked up): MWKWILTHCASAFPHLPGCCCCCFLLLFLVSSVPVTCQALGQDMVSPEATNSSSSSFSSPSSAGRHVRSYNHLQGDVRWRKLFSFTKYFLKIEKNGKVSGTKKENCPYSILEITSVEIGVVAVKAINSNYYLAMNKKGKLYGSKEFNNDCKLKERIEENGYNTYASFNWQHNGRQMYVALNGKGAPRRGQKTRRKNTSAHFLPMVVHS

[6] = tested on: glycogen synthase kinase-3 (GSK3A per assay name; protocol says GSK3B); experiment: compounds binding glycogen synthase kinase-3 – biochemical, small-molecule microarray, 635 nm fluorescence, GSK3A, primary screen (AID 1103); conditions: fluorescence 635 nm, higher = more signal; also: the record names both GSK3A and GSK3B
[7] = target: Epidermal growth factor receptor (Homo sapiens) (UniProt P00533); experiment: compounds binding epidermal growth factor receptor – biochemical, small-molecule microarray, 635 nm fluorescence, primary screen (AID 1104); conditions: EGFR binding, higher = more signal;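 also: score merges 667 nm emission intensity with spot signal to noise over triplicate slides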
Epidermal growth factor receptor (Homo sapiens), sequence (P00533 whole entry, looked up): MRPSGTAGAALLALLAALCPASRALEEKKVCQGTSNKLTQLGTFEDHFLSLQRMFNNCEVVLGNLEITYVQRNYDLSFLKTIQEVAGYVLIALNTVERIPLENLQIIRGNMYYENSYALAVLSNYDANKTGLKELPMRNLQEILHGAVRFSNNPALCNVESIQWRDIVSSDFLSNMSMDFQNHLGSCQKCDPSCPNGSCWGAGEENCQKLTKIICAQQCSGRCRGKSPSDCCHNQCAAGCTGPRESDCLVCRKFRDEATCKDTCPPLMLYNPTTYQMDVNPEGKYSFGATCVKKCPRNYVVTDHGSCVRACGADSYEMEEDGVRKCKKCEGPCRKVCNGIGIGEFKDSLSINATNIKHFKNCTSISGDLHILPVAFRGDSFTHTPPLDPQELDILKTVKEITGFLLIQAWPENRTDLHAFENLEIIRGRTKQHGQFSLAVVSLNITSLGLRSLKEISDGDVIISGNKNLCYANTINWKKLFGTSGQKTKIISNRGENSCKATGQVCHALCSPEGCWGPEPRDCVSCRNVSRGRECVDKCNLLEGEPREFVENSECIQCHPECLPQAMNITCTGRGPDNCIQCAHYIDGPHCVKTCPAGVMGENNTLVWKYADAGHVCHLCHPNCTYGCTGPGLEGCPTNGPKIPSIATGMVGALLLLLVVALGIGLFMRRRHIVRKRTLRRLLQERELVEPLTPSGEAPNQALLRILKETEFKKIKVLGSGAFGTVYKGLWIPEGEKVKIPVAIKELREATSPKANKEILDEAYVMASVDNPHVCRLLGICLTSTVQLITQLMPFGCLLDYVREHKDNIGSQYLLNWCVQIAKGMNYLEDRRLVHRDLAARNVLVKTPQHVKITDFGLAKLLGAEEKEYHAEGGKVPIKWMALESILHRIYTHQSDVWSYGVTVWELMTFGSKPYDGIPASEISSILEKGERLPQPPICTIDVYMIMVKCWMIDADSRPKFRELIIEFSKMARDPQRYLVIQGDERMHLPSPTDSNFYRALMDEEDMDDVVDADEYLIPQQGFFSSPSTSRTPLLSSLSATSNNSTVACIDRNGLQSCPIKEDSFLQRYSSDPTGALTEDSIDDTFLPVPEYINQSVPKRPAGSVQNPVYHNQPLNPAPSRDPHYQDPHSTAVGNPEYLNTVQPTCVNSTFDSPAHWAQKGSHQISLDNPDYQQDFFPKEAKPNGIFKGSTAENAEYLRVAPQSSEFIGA

[8] = target: Follistatin-related protein 3 (Homo sapiens) (UniProt O95633); experiment: compounds binding follistatin-related protein 3 – biochemical, small-molecule microarray, 635 nm fluorescence, primary screen (AID 1105); conditions: FSTL3 binding, higher = more signal;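 also: score merges emission near 667 nm and signal to noise per printed spot across three slides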
Follistatin-related protein 3 (Homo sapiens), sequence (O95633 whole entry, looked up): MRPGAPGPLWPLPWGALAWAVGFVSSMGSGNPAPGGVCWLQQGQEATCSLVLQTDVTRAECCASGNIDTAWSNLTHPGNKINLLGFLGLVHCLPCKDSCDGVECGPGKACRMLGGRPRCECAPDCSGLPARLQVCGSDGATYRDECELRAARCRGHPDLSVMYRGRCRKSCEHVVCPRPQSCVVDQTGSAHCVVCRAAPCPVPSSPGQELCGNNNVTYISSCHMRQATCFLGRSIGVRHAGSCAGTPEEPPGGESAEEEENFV

[9] = target: Dickkopf-related protein 1 (Homo sapiens) (UniProt O94907); experiment: small molecules binding DKK1 protein – biochemical, small-molecule microarray, 635 nm fluorescence scan, primary screen (AID 1106); conditions: higher = more signal;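 also: score merges emission near 667 nm with signal to noise over three replicate slides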
Dickkopf-related protein 1 (Homo sapiens), sequence (O94907 whole entry, looked up): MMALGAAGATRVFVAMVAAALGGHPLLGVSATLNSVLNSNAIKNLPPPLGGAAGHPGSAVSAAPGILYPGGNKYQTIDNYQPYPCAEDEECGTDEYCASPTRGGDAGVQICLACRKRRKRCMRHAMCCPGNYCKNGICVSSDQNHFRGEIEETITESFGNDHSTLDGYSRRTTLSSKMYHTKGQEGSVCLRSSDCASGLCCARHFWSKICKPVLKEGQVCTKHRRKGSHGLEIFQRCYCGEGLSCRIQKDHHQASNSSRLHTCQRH

[10] = tested on: Inhibin beta A chain (activin A); experiment: small molecules binding activin A – biochemical, small-molecule microarray, 635 nm fluorescence scan, primary screen (AID 1107); conditions: INHBA, higher = more signal;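 also: mouse activin A protein probed at 4.33 µg/mL on printed slides; score merges bound-protein fluorescence near 667 nm with spot signal-to-noise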
[11] = tested on: Human papillomavirus type 1a protein E7 (residues 44-93); experiment: small molecules binding HPV E7 44-93 – biochemical, small-molecule microarray, residues 44-93, 635 nm fluorescence, primary screen (AID 1108); conditions: fluorescence 635 nm, higher = more signal;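 also: E7 fragment applied at 1 µg/mL in TBST for 1 h at 4 C; score combines spot fluorescence with its signal to noise ratio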
[12] = hepatitis C replication reporter changes, two-sided – Huh7 cells, luciferase reporter, HCV replication inhibitor project, primary screen (AID 1109); conditions: Huh7 HCV replicon luciferase reporter, 48 h; higher = more signal;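 also: huh7 hepatoma cells harbouring a luciferase neomycin HCV replicon reporter; luciferase luminescence as measure of HCV replicon replication; test concentration not given here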
[13] = target: Left-right determination factor 2 (Homo sapiens) (UniProt O00292); experiment: small molecules binding LEFTY2 protein – biochemical, small-molecule microarray, 635 nm fluorescence scan, primary screen (AID 1110); conditions: higher = more signal
Left-right determination factor 2 (Homo sapiens), sequence (O00292 whole entry, looked up): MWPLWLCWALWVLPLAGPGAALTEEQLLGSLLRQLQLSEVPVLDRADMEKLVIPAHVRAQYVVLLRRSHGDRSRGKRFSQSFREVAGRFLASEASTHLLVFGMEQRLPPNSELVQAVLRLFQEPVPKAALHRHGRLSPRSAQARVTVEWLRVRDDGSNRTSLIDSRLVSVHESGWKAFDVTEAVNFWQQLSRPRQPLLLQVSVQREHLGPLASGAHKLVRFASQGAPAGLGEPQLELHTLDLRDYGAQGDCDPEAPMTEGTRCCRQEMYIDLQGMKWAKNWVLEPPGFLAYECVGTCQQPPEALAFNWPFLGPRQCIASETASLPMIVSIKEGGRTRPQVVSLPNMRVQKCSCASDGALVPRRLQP

[14] = target: Calmodulin-1 (Homo sapiens) (UniProt P0DP23); experiment: small molecules binding calmodulin-1 with EGTA – biochemical, small-molecule microarray, Cy5-labelled CALM1, profiling panel (AID 1111); conditions: Cy5-CALM1 binding fluorescence, higher = more signal;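 also: labelled calmodulin applied in Tris saline Tween buffer holding calcium plus EGTA and DTT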
[15] = target: Calmodulin-1 (Homo sapiens) (UniProt P0DP23); experiment: small molecules binding Ca-loaded calmodulin-1 – biochemical, small-molecule microarray, Cy5-labelled CALM1, plus calcium, artefact control for SMM control-protein annotation, profiling panel (AID 1112); conditions: Cy5-CALM1 binding fluorescence, higher = more signal;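 also: score merges spot fluorescence with signal to noise from triplicate slides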
[16] = probe aWnt5a binding to arrayed compounds – biochemical, biotinylated probe, 635/667 nm fluorescence, primary screen (AID 1113); conditions: small-molecule microarray, higher = more signal;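 also: score merges 667 nm fluorescence intensity with signal-to-noise per printed feature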
[17] = probe aShh binding to arrayed compounds – biochemical, biotinylated probe, 635/667 nm fluorescence, primary screen (AID 1114); conditions: small-molecule microarray, higher = more signal;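 also: probe is biotin-labelled aShh protein from a stem cell growth factor screen; measures binding of labelled protein to compounds printed on the slide; score merges feature fluorescence at 667 nm with signal-to-noise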
[18] = probe aNog binding to arrayed compounds – biochemical, biotinylated probe, 635/667 nm fluorescence, primary screen (AID 1115); conditions: small-molecule microarray, higher = more signal;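 also: probe is biotinylated aNog protein used at 0.15 µg/mL for 1 h at 4 C; z-score combines 667 nm fluorescence of each spot with its signal to noise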
[19] = target: Torsin-1A-interacting protein 1 (Homo sapiens) (UniProt Q5JTV8); experiment: compound microarray binding of lysate hLAP1 – cell lysate, small-molecule microarray, COS7 lysate, 635/667 nm fluorescence, primary screen (AID 1116); conditions: 635 nm fluorescence, higher = more signal
Torsin-1A-interacting protein 1 (Homo sapiens), sequence (Q5JTV8 whole entry, looked up): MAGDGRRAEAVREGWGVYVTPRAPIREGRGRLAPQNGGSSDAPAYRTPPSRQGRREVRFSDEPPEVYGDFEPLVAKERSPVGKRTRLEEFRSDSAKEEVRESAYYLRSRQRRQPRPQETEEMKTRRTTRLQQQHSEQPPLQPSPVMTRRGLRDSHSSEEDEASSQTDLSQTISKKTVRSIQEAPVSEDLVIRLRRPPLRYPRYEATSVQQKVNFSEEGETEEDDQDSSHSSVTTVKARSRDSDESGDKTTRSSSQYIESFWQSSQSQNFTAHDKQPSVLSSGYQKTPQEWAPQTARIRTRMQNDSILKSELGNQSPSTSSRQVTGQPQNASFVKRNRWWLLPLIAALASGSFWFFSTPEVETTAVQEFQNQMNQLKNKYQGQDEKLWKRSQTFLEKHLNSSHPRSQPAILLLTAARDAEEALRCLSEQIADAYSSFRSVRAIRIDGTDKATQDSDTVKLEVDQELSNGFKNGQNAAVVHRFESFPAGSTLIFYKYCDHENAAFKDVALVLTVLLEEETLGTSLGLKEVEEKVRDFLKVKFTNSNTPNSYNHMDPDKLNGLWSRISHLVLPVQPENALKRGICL

[20] = target: Alpha-bungarotoxin (Bungarus multicinctus) (UniProt P60615); experiment: compounds binding labelled alpha-BTX control protein – biochemical, small-molecule microarray, Alexa647 label, 635/667 nm fluorescence, artefact control for SMM control protein annotation, profiling panel (AID 1117); conditions: alpha-BTX-A647 binding fluorescence, higher = more signal
Alpha-bungarotoxin (Bungarus multicinctus), sequence (P60615 whole entry, looked up): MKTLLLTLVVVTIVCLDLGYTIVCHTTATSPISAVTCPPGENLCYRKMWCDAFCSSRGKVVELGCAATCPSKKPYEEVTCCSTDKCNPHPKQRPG

Row | SMILES | composite z-score [1] | composite z-score [2] | composite z-score [3] | z-score [4] | composite z-score [5] | composite z-score [6] | composite z-score [7] | composite z-score [8] | composite z-score [9] | composite z-score [10] | composite z-score [11] | z-score [12] | composite z-score [13] | composite z-score [14] | composite z-score [15] | composite z-score [16] | composite z-score [17] | composite z-score [18] | composite z-score [19] | composite z-score [20]
1 | COc1ccc(CN(C2=CC[C@@]3(C(N)=O)C(=O)C(Cl)=C(Cl)C(=O)[C@@]3(C#N)C2)S(=O)(=O)c2ccc(Br)cc2)cc1 | -0.201 | 0.661 | 0.84 | -2.69 (inactive) | 0.0024 | -0.139 | -0.733 | -0.0224 | -1.28 | 1.03 | 0.731 | -1.56 | -0.885 | 1.1 | 0.391 | -0.11 | -0.0769 | 0.784 | 1.02 | -0.181
2 | [N-]=[N+]=Nc1ccccc1C[C@]1(C(=O)N2CCOCC2)N=C(c2ccc(OCCCO)cc2)O[C@H]1c1ccccc1 | 1.11 | 1.45 | 1.03 | -0.963 (inactive) | 1.16 | 1.29 | 0.307 | 1.01 | 1.93 | 0.52 | 1.04 | -1.81 | 0.444 | 1.17 | 0.173 | 0.104 | -0.153 | 0.347 | 1.18 | 1.31
3 | C[C@@H]1ON(c2ccc(C(=O)OC(C)(C)C)cc2)[C@H](c2ccc(O)cc2)[C@H]1C(=O)N1C(=O)OC[C@H]1Cc1ccccc1 | 0.632 | 0.0187 | -0.369 | 0.121 (inactive) | 0.663 | 1.06 | 0.365 | 0.431 | 0.449 | -0.0851 | 0.606 | -3.77 | 0.545 | 1.35 | 0.307 | 0.0215 | -0.138 | 0.495 | 0.848 | 0.485
4 | COc1ccc([Si](C)(C)[C@@H]2[C@@H](CCn3cc([C@H](O)c4ccccc4)nn3)O[C@]3(C(=O)N(Cc4ccc(N5CCC5=O)cc4)c4ccccc43)[C@H]2C)cc1 | 0.453 | -0.213 | -0.0321 | -0.619 (inactive) | 0.137 | -0.364 | -0.167 | -0.0461 | 0.135 | 0.632 | -0.222 | -2.06 | -0.309 | -0.185 | -0.0351 | -0.217 | -0.191 | 0.318 | 0.0139 | -0.0352
5 | CC(=O)NCCCC[C@@H]1NC(=O)[C@H]2C[C@@H](C(=O)NCCCC[N+](C)(C)C)[C@@H](c3cccc(OCCO)c3)N2C1=O | 0.0726 | 0.186 | -0.201 | -0.307 (inactive) | 1.37 | 0.536 | 1.17 | 1.54 | 1.83 | -0.416 | -0.194 | -1.08 | 1.47 | -2.42 | -1.62 | 0.027 | 0.0121 | -0.122 | 1.04 | 0.604
